According to PubChem BioAssay (NCATS):
Records with an inconclusive call do not appear. Calls of active or inactive are those of the source. Unless noted, calls come from the whole dose curve; as a rule, active = well fitted curve in the direction sought with a large enough effect; inconclusive = small, poorly fitted or top-dose-only effect, or another doubt; inactive = no such curve, though single readings can be large; an effect the other way counts as inactive or inconclusive.

Key:
[1] = target: Lysosomal acid glucosylceramidase (Homo sapiens) (UniProt P04062); experiment: Glucocerebrosidase-p2 (AID 348; in the data active = potency below about 10 µM; note: potency is the fitted concentration of half-maximal effect); conditions: purified GBA, blue fluorogenic substrate, 40 min
Chain of Lysosomal acid glucosylceramidase (Homo sapiens) (P04062 whole entry, looked up): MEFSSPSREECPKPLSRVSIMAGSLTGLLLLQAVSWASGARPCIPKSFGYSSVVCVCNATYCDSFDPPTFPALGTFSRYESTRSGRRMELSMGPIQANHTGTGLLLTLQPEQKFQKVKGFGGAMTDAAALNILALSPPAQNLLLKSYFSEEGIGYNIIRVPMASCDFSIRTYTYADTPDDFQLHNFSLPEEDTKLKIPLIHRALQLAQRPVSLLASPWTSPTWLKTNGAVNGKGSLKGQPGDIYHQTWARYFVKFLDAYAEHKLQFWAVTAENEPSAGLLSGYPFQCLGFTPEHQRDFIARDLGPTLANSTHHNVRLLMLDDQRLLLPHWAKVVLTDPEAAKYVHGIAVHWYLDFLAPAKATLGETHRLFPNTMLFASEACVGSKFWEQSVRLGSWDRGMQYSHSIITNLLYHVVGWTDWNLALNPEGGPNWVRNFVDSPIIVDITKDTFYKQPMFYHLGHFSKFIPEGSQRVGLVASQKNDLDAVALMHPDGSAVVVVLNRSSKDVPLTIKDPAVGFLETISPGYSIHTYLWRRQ
How it was run: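 Normal human glucocerebrosidase (0.2 nM) with blue fluorogenic substrate (80 uM final) in citrate/phosphate pH 5.9 with 10mM sodium taurocholate, 0.01% tween-20; 40 min RT, NaOH/glycine stop; fluorescence Ex 365/Em 440; AC50 from a titration from 0.6 nM upwards.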

[2] = AP1 Signaling Pathway (AID 357; active = well fitted curve in either direction with a large enough effect, not every such curve was filed as active; note: % is set by controls: 0 for no effect and ±100 for the full control effect); conditions: ME-180 AP-1-bla reporter, EGF-induced, beta-lactamase ratio, 5 h; at 7.69 µM (top of the series) unless noted
How it was run: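 AP-1-bla ME-180 cells with beta-lactamase reporter under AP-1 response element, stimulated with EC50 EGF; compounds titrated, 5 hours at 37 degrees Celsius. CCF4 read at 460/530 nm ratio; positive and negative modulators judged by AC50.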

[3] = target: Cytochrome P450 1A2 (Homo sapiens) (UniProt P05177); experiment: p450-cyp1a2 (AID 410; calls by dose curve; note: potency is the fitted concentration of half-maximal effect); conditions: recombinant CYP1A2, luciferin-ME demethylation, luminescence; series mostly up to 57 µM
Chain of Cytochrome P450 1A2 (Homo sapiens) (P05177 whole entry, looked up): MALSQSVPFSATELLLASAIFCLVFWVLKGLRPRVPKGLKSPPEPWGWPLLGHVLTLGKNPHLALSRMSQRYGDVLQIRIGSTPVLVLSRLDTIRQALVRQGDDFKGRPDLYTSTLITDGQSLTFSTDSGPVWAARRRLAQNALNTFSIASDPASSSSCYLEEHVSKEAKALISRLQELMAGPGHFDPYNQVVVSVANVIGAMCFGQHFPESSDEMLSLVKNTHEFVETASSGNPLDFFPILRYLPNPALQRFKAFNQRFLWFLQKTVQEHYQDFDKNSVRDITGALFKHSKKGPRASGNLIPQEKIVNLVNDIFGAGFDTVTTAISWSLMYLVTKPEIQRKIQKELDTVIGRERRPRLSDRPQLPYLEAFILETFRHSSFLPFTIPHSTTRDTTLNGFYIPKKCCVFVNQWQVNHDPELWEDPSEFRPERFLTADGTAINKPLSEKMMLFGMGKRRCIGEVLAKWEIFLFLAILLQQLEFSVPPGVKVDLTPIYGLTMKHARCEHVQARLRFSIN
How it was run: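 Read-out is luminescence from luciferin produced by CYP1A2 demethylation of Luciferin-ME (100uM, at Km). Detection reagent stopped the 60 min NADPH-dependent reaction; signals were normalized to 57 uM furafylline.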

[4] = NFAT Signaling Pathway (AID 444; active = well fitted curve in either direction with a large enough effect, not every such curve was filed as active;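 note: carbachol stimulus at about its EC50 of 1 µM final; % is set by controls: 0 for no effect and ±100 for the full control effect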); conditions: Jurkat NFAT-bla M1, carbachol, beta-lactamase ratio, 5 h; at 7.69 µM (top of the series) unless noted
How it was run: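 Jurkat cells with NFAT-driven β-lactamase reporter and co-expressed M1 receptor, stimulated with carbachol (final 1 uM, ~EC50), compound titration, 5 h at 37 °C. CCF4 loaded 1 h at RT; 460/530 nm ratio gave %activity and AC50.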

[5] = Stat Signaling Pathway (AID 446; active = well fitted curve in either direction with a large enough effect, not every such curve was filed as active;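 note: ME-180 cervical cancer cells given 40 pM IL-6 alongside compound; SIE-controlled beta-lactamase reporter measured as 460/530 nm FRET emission ratio; % is set by controls: 0 for no effect and ±100 for the full control effect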); conditions: ME-180 (cervical carcinoma) SIE beta-lactamase reporter, IL-6 stimulated, 5 h; series mostly up to 7.69 µM
How it was run: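 Compound effects on IL-6-induced STAT reporter activity were measured in ME-180 cells. After overnight culture, cells were co-treated with 40 pM IL-6 for 5 hrs before beta-lactamase substrate loading at room temperature.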

[6] = target: Glucocorticoid receptor (Homo sapiens) (UniProt P04150); experiment: GR-GFP Redistribution (AID 450;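 active = compounds whose dose series gives a full or clear partial fitted curve of increased nuclear translocation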; note: potency is the fitted concentration of half-maximal effect); conditions: U2OS GR-GFP nuclear translocation, laser cytometry, 2 h
Chain of Glucocorticoid receptor (Homo sapiens) (P04150 whole entry, looked up, the tested form may be a part): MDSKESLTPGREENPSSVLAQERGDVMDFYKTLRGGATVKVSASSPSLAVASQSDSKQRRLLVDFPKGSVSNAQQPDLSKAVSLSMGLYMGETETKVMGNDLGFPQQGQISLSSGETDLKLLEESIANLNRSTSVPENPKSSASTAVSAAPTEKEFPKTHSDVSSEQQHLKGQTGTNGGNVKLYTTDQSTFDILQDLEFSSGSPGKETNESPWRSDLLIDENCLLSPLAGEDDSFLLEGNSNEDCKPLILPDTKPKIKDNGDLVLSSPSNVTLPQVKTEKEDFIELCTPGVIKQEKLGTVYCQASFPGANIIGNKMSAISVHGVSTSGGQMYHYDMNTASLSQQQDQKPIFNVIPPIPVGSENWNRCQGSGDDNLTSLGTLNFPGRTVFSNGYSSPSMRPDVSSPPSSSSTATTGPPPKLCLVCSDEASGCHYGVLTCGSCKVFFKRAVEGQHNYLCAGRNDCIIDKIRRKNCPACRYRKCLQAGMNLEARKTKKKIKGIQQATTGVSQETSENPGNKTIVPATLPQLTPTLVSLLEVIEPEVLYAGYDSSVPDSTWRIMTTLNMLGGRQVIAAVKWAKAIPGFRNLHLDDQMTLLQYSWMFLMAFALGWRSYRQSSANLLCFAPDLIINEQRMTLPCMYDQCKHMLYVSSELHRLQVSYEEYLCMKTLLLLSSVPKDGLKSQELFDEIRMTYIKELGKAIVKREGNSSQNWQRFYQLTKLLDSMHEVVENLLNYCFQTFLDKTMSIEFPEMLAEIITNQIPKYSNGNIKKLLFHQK

[7] = target: Glucocorticoid receptor (Homo sapiens) (UniProt P04150); experiment: GR-EFC Redistribution (AID 451; calls by dose curve; note: potency is the fitted concentration of half-maximal effect); conditions: CHO-K1 GR-EFC translocation, beta-gal luminescence, 2 h
How it was run: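 CHO-K1 cells expressing nuclear EA and GR-ED fragments of b-gal; compounds titrated up to 46 uM final, 2 h at 37 C. GR nuclear translocation read as complemented b-gal luminescence after 1 h RT detection.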

[8] = target: 3',5'-cyclic-AMP phosphodiesterase 4B (Homo sapiens) (UniProt Q07343); experiment: qHTS Assay for Inhibitors of PDE-IV (AID 607; active = well fitted activation curve with a large enough effect in the main read-out, with a control signal flat, not every such curve was filed as active; note: % of control where 0% means no effect); conditions: HEK293 ACTOne CNG channel cells, membrane potential fluorescence; series mostly up to 22.9 µM
Chain of 3',5'-cyclic-AMP phosphodiesterase 4B (Homo sapiens) (Q07343 whole entry, looked up): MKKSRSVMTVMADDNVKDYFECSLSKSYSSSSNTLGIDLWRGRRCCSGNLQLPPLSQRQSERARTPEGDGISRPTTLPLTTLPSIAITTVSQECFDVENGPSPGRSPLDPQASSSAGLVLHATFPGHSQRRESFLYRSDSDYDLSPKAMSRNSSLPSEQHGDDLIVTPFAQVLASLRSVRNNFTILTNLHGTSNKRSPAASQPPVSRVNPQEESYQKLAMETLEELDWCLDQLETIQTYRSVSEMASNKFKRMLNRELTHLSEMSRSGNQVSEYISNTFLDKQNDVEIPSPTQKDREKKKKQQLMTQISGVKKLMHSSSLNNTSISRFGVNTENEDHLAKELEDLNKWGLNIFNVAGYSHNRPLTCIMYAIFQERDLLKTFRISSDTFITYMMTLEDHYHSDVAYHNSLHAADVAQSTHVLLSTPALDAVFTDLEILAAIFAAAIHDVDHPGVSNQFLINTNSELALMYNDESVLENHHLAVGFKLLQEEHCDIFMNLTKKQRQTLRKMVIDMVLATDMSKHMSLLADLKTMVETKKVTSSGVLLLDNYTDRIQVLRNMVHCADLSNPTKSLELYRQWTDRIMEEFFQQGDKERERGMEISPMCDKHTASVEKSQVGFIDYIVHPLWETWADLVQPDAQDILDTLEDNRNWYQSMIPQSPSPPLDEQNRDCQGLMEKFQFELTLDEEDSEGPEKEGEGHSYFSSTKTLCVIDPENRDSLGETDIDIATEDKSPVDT
How it was run: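 ACTOne HEK293 cells carry a modified cAMP-gated CNG channel and express endogenous PDE4; plated 1000 cells/well, compounds up to 22.9 uM final. Membrane-potential dye fluorescence (ex 535/em 590) was read; parental cells received 10 uM forskolin + 100 uM RO 20-1724.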

[9] = target: Cytochrome P450 3A4 (Homo sapiens) (UniProt P08684); experiment: qHTS Assay for Activators of Cytochrome P450 3A4 (AID 885); conditions: recombinant CYP3A4, Luciferin-PPXE luminescence, 60 min; series mostly up to 57.1 µM; note: nearly all actives have a fitted effect of over 65% in size
Chain of Cytochrome P450 3A4 (Homo sapiens) (P08684 whole entry, looked up): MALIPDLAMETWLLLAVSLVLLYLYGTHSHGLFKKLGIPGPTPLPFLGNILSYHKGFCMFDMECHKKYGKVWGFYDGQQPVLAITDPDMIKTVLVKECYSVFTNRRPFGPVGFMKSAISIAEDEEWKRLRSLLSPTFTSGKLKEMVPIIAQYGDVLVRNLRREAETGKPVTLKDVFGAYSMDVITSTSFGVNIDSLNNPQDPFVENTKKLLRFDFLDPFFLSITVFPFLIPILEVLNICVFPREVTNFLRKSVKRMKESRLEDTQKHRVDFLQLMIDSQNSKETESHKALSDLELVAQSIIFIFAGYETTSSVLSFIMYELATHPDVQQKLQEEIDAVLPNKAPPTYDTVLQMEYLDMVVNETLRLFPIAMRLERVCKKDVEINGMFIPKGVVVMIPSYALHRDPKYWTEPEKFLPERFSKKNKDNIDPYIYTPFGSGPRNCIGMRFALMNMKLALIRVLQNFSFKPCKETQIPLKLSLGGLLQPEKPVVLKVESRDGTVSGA
How it was run: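 CYP3A4 activity: Luciferin-PPXE O-dealkylation, 25uM substrate, 200mM KPO4, RT throughout. Read-out is luciferase luminescence; higher values reflect activation.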

[10] = target: Dual specificity protein kinase CLK4 (Homo sapiens) (UniProt Q9HAZ1); experiment: qHTS Assay for Inhibitors of CDC-like Kinase 4 (ADP-FP Assay) (AID 1795); conditions: Transcreener ADP fluorescence polarization; series mostly up to 50 µM; note: nearly all actives have a fitted effect of over 60% in size; note: potency is the fitted concentration of half-maximal effect
Chain of Dual specificity protein kinase CLK4 (Homo sapiens) (Q9HAZ1 whole entry, looked up): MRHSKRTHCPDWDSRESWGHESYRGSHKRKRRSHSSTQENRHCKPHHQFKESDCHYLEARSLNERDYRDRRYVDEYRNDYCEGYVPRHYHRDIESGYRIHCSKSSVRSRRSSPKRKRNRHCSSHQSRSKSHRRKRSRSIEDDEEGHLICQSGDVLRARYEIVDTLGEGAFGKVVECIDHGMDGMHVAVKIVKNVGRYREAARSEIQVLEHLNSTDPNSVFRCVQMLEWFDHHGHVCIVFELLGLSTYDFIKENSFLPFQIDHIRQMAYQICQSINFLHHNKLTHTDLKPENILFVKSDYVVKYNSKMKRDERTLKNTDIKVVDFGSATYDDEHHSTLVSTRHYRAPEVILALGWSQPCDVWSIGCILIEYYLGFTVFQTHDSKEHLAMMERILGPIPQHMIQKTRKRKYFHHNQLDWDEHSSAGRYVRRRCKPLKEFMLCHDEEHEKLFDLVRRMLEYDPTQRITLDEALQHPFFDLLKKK
How it was run: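 Clk4 6.25 nM; RS peptide 100 uM; ATP 1 uM; 25 mM Tris pH 7.5, 10 mM MgCl2; 1 h reaction. ADP detected via antibody/orange tracer FP displacement; TG003 positive control.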

[11] = target: Ubiquitin carboxyl-terminal hydrolase 1 (Homo sapiens) (UniProt O94782); experiment: Inhibitors of USP1/UAF1: Pilot qHTS (AID 504865); conditions: purified USP1/UAF1, Ub-rhodamine cleavage fluorescence; series mostly up to 54.9 µM; note: nearly all actives have a fitted effect of over 35% in size; note: potency is the fitted concentration of half-maximal effect
Chain of Ubiquitin carboxyl-terminal hydrolase 1 (Homo sapiens) (O94782 whole entry, looked up): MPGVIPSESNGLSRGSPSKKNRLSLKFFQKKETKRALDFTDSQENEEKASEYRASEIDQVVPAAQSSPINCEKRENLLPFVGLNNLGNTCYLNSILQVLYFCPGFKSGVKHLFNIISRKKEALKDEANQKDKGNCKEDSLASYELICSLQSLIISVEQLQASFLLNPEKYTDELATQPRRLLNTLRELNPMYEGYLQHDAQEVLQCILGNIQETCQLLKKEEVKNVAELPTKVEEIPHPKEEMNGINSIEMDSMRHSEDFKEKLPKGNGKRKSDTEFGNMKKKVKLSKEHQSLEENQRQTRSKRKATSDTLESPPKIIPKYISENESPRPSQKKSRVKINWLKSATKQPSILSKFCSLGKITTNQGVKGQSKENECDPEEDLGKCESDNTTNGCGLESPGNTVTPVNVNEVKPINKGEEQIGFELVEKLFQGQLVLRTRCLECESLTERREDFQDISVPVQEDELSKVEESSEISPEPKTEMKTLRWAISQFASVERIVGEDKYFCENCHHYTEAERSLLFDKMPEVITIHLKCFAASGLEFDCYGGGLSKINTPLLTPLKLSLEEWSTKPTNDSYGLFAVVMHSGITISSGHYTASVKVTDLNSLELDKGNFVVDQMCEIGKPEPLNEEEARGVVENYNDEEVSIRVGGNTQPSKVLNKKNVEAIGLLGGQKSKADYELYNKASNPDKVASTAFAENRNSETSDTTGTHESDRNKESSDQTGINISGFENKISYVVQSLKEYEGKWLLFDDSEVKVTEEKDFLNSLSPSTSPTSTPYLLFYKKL
How it was run: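 In 50mM HEPES pH 7.8 containing 0.5mM EDTA, 1mM TCEP, 0.1 mg/ml BSA and 0.01% Tween-20, 1nM USP1/UAF1 is exposed to compound for 15 min, then Ub-Rho (150nM final) is added and fluorescence is read over time.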

[12] = target: Mitogen-activated protein kinase 10 (Mus musculus) (UniProt Q61831); experiment: JNK3 AlphaScreen Assay (AID 530; active = well fitted curve in either direction with a large enough effect, not every such curve was filed as active;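 note: kinase came from lysate of stimulated human HepG2 cells; signal reports phosphorylation of biotinylated GST-cJun 1-79 at Ser73 with 10 µM ATP; % is set by controls: 0 for no effect and ±100 for the full control effect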); conditions: JNK3 lysate, c-Jun phosphorylation; series mostly up to 57.1 µM
How it was run: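 HepG2 lysate (IL-1b/TNFa pre-activated) + biotin-GST-cJun 1-79 + anti-pSer73 cJun; cpd titration, 15 min RT; ATP 10 uM start; Tris pH 7.6, MgCl2, DTT, vanadate; beads in EDTA buffer; AlphaScreen.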

[13] = target: Cytochrome P450 3A4 (Homo sapiens) (UniProt P08684); experiment: qHTS Assay for Inhibitors and Substrates of Cytochrome P450 3A4 (AID 884); conditions: recombinant CYP3A4, Luciferin-PPXE luminescence; series mostly up to 57.1 µM; note: potency is the fitted concentration of half-maximal effect; nearly all actives have a fitted effect of over 50% in size
How it was run: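 Luminescent readout of luciferin produced by CYP3A4 (20 nM) dealkylation of Luciferin-PPXE, 25 uM (its KM). NADPH-driven reaction ran 60 min at RT after 10 min compound preincubation; data scaled to 57 uM ketoconazole as 100% inhibition.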

[14] = target: Cytochrome P450 2C19 (Homo sapiens) (UniProt P33261); experiment: qHTS Assay for Inhibitors and Substrates of Cytochrome P450 2C19 (AID 899); conditions: recombinant CYP2C19, luciferin-H EGE luminescence; series mostly up to 57.1 µM; note: potency is the fitted concentration of half-maximal effect; nearly all actives have a fitted effect of over 60% in size
Chain of Cytochrome P450 2C19 (Homo sapiens) (P33261 whole entry, looked up, canonical isoform): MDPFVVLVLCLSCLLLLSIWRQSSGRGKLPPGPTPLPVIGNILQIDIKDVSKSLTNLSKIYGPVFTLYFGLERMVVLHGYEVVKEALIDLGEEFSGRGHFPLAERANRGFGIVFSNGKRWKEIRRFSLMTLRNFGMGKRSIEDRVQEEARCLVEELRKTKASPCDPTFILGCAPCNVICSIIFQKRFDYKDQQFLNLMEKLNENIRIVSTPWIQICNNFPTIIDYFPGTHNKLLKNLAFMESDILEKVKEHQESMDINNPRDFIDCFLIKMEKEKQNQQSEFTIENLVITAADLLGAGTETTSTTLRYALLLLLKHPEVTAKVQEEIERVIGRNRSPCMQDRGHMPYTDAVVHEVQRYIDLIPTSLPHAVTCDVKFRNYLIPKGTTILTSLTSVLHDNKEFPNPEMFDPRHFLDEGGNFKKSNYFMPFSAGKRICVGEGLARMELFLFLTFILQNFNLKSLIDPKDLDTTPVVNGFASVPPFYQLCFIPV
How it was run: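 Signal comes from luciferase acting on luciferin released by CYP2C19-mediated hydroxylation of Luciferin-H EGE, 10uM (KM). Assay mix: 5nM enzyme, 50mM KPO4; 60 min at 37C with NADPH regeneration. Data normalized against 57uM ketoconazole.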

[15] = target: Glutathione peroxidase 1 (Homo sapiens) (UniProt P07203); experiment: Primary qHTS Assay for Inhibitors of Recombinant Selenoprotein Glutathione Peroxidase 1 (GPX1) (AID 1845191); conditions: recombinant GPX1, GR-coupled NADPH fluorescence, 15 min; series mostly up to 48.8 µM; note: % is set by controls: 0 for no effect and ±100 for the full control effect; nearly all actives have a fitted effect of over 65% in size
How it was run: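 GR-coupled readout: NADPH consumption tracked by fluorescence, ex 340/em 450 nm, at t=0 and after 15 min at RT. Final mix 10 nM GPX1, 1 mM GSH, 0.5 mM CHP, 0.5 mM NADPH, 100 nM GR, 0.01% BSA, following 30 min enzyme–compound preincubation.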

[16] = Viability counterscreen for agonist of constitutive androstane receptor (CAR) against the NCATS DSHEA and TCM libraries (AID 1794838); conditions: HepG2 cell viability counterscreen, CAR agonist assay, co-treated with 0.75 µM CAR antagonist; series mostly up to 40 µM;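 note: HepG2 cells with CYP2B6 reporter and hCAR plus 0.75 µM PK11195 antagonist; 0% is about no effect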
How it was run: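 Cell health was measured as CellTiter-Fluor signal in HepG2-CYP2B6-hCAR cells treated for 24 h with substances alongside the hCAR antagonist PK11195 (0.75 uM final).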

[17] = HepG2 viability counterscreen (readout 2: ATP content) against the NCATS DSHEA and TCM libraries (AID 1794840); conditions: ATP content luminescence; series mostly up to 27.3 µM; note: 0% is about no effect
How it was run: (§1)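 Same wells read twice: first fluorescence from cleaved GF-AFC substrate (25 uM final, 30 min, 37C) for live-cell protease, then CellTiter-Glo luminescence after 30 min at room temperature for ATP. HepG2 cells were exposed ~24 h to substances.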

[18] = HepG2 viability counterscreen (readout 1: protease activity) against the NCATS DSHEA and TCM libraries (AID 1794841); conditions: qHTS concentration series; series mostly up to 27.3 µM;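 note: cells exposed to compounds for about 24 h before the protease read; 0% is about no effect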
How it was run: as §1

[19] = target: Cytochrome P450 2D6 (Homo sapiens) (UniProt P10635); experiment: qHTS for inhibitors of CYP2D6 against the NCATS DSHEA and TCM libraries (AID 1919972); conditions: CYP2D6 enzymatic inhibition, luminescence qHTS; series mostly up to 34.1 µM; note: % is set by controls: 0 for no effect and ±100 for the full control effect
How it was run: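 qHTS, concentration–response format with most substances from 19.5 nM. CYP2D6 + pro-luciferin substrate, 15 min with compound, then 1x NADPH regen, 30–45 min RT dark. Glo detection 30 min, luminescence. Quinidine control.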

[20] = target: Cytochrome P450 2C19 (Homo sapiens) (UniProt P33261); experiment: qHTS for inhibitors of CYP2C19 against the NCATS DSHEA and TCM libraries (AID 1919974); conditions: CYP2C19 enzyme inhibition, luminescence qHTS; series mostly up to 34.1 µM;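 note: luminescence from luciferin released by CYP2C19 oxidation of a pro-luciferin substrate; potency is the fitted concentration of half-maximal effect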
How it was run: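 Isoform-specific enzyme and substrate levels; enzyme-free wells as background. Reaction: 1x NADPH regenerating system, 30-45 min, room temperature, shielded from light; luminescent detection reagent added, 30 min.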

[21] = qHTS Counterscreen for compound interference against the NCATS DSHEA and TCM libraries (AID 1919978); conditions: firefly luciferase detection reagent interference, luminescence;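 note: compounds preincubated with 1 µM D-luciferin or buffer before detection reagent; % of control where 0% means no effect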
How it was run: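 Compounds, titrated from 19.5 nM to 39.8 uM final, were pinned onto 1 uM D-luciferin or plain 100 mM potassium phosphate. After 15 min at room temperature, luciferin detection reagent was added for 30 min before the luminescence read.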

[22] = Dual reporter qHTS for agonist of Pregnane X Receptor (hPXR) against the NCATS DSHEA and TCM libraries: Fluorescence readout (AID 1920058); conditions: PXR dual reporter cells; series mostly up to 40 µM; note: 0% is about no effect
How it was run: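 In this qHTS counter-read, reporter-bearing HepG2 cells in charcoal-stripped serum received substances for approximately 24 h before viability was assessed fluorometrically with CellTiter-Fluor.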

[23] = target: Nuclear receptor subfamily 1 group I member 2 (Homo sapiens) (UniProt O75469); experiment: Dual reporter qHTS for agonist of Pregnane X Receptor (hPXR) against the NCATS DSHEA and TCM libraries: Luminescence readout (AID 1920059); conditions: hPXR dual reporter cells, luciferase luminescence agonist; series mostly up to 40 µM; note: 0% is about no effect
How it was run: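 hPXR-Luc HepG2 cells, 2000/well in 5% charcoal-stripped FBS medium, attached 5 h, then exposed 24 h at 37C to compounds. Viability by CellTiter-Fluor, then luciferase luminescence with ONE-Glo.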

[24] = Dual reporter qHTS for antagonist of Pregnane X Receptor (hPXR) against the NCATS DSHEA and TCM libraries: Fluorescence Readout (AID 1920061); conditions: PXR dual reporter cells, antagonist mode; series mostly up to 40 µM; note: 0% is about no effect
How it was run: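 Antagonist mode: rifampicin 2 uM final co-added with compounds to hPXR-LucHepG2 cells for 24 h at 37C. Viability by CellTiter-Fluor, Ex/Em 405/540 nm, 1 h; reporter by ONE-Glo luminescence.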

O=c1cnc2cnc(N3CCOCC3)nc2n1Cc1cccs1
inactive: Potency [1] > 11.4 µM | activity change, negative = inhibition [2] -3.18% | activity change, negative = inhibition [4] -0.57% | outcome [5] | Potency [6] > 9.22 µM | Potency [7] > 46 µM | Potency [8] | outcome [9] | Potency [10] | Potency [11]
active: Potency [3] 2.51 µM

COc1ccc2[nH]cc(CCNc3ncncc3-c3ccc4c(c3)OCO4)c2c1
inactive: activity change, negative = inhibition [2] -27.8% | outcome [5] | Potency [6] > 46 µM | Potency [7] > 46 µM | Potency [12] | Potency [8] | Potency [11]
active: Potency [10] 10 µM

FC(F)(F)c1ccccc1-c1nc(NCc2cccnc2)c2ccccc2n1
active: Potency [3] 2 µM | Potency [13] 2 µM | Potency [14] 3.98 µM | Potency [11] 12.6 µM
inactive: Potency [1] > 11.4 µM | activity change, negative = inhibition [2] 5.72% | activity change, negative = inhibition [4] 3.45% | outcome [5] | Potency [6] > 46 µM | Potency [7] > 46 µM | Potency [12] | outcome [9] | Potency [10]

CCC(=O)O[C@]1(C(=O)COC(C)=O)CC[C@H]2[C@@H]3C[C@H](C)C4=CC(=O)C=C[C@]4(C)[C@H]3[C@@H](O)C[C@@]21C
inactive: Potency [15]

CC(=O)O[C@@H]1CC[C@@]2(C)[C@@H](CC[C@]3(C)[C@@H]2C(=O)C=C2[C@@H]4[C@@H](C)[C@H](C)CC[C@]4(C)CC[C@]23C)[C@@]1(C)C(=O)O
inactive: outcome [16] | outcome [17] | outcome [18] | Potency [19] | max response [21] -0.124% | outcome [22] | Potency [23] | outcome [24]
active: Potency [20] 3.55 µM
